Compound activity: PubChem, National Center for Advancing Translational Sciences (NCATS)
Sampled rows, rich in hits. Any-hit rate of the full collection: about 2.4%.
D2 antag: antagonists of human D2 dopamine receptor | inhibition, % at 10 µM | actives 2% (n = 340,000) | P14416 | HEK293 TREx D2 cells, calcium flux, dopamine EC80 | AID 485344; in the data active = inhibition above about 30%; inactive = below that, where a call was filed
Target sequence (P14416 whole entry, looked up): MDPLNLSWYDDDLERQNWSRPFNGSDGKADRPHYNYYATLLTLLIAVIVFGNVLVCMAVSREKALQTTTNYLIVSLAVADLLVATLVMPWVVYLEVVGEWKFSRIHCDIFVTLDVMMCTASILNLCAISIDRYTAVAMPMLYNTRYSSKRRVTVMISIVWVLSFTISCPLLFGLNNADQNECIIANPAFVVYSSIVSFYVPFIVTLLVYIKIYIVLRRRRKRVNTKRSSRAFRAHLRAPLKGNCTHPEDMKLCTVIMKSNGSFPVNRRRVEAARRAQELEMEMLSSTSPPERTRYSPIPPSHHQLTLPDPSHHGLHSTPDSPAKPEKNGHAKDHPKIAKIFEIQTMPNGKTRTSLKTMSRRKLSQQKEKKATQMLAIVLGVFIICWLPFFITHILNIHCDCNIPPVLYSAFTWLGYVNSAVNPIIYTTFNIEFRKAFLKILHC
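HEK293 T-REx D2 cells, tet-induced, calcium dye no-wash. Cpd pintool add, 180 s kinetic, then EC80 DA, 180 s kinetic. Ca flux read.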
D2 ag-1: agonists of human D2 dopamine receptor (beta-arrestin) | activation, % (no concentration beside the values) | P14416 | DiscoveRx PathHunter D2 beta-arrestin, luminescence, 90 min; 100% = 57 uM dopamine signal | actives 0.084% (n = 360,000) | AID 624465; in the data active = activation above about 40%; inconclusive = between about 15% and that limit
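DiscoveRx PathHunter D2 beta-arrestin cells (2,100/well) attached overnight, then compound-stimulated 90 min at 37 C in HBSS/10 mM HEPES/0.1% Tween-20 buffer; beta-galactosidase complementation read by luminescence after 1 h at ambient temperature. Dopamine 57 uM final (EC100) as control.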
D2 ag-2: agonists of human D2 dopamine receptor; P14416; HEK293 T-REx D2 cells, calcium flux agonist mode; activation, % at 2 µM; actives 0.53% (n = 340,000);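 active = activation over 3 SD above normal in the single-dose calcium agonist read, cut at about 30% in these data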
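Calcium-flux readout, 1 cycle/sec over 180 s following compound pin transfer, in inducible HEK293 Trex D2 cells (force-coupled); dopamine controls included. Positive calcium responses during this window marked compounds as potential agonists.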
D2 PAM-1: human D2 receptor positive allosteric modulation. DiscoveRx D2 beta-arrestin cells, luminescence, 90 min; 100% = 57 uM dopamine signal. potentiation, % (test concentration not listed). actives 0.23% (n = 360,000). AID 624464; in the data active = potentiation above about 50%; inconclusive = mostly about 30% to 49%
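PathHunter beta-arrestin assay in DiscoveRx D2 cells. Compounds were added with an EC20 of dopamine (50 nM final) for 90 min at 37 deg C. Luminescence was read 1 h after detection reagent, with 57 uM dopamine as the EC100 control.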
D2 PAM-2: positive allosteric modulators of human D2 dopamine receptor; P14416; HEK293 T-REx D2, calcium flux, EC20 dopamine potentiation; potentiation, % at 10 µM; actives 0.34% (n = 340,000); AID 485347;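 active = potentiation over 3 SD above the plate norm, cut at about 30% in these data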
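Potentiation of an EC20 dopamine calcium response measured kinetically over 180 s, after a preceding 180 s compound-only read flagging agonists. Cells: inducible Hek293 Trex D2 line, 4000/well, cultured overnight at 30 C before dye loading.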
D3 arrestin ag: activates human D3 dopamine receptor beta-arrestin recruitment | shares compounds with D2 ag-2 | Potency, µM (top dose mostly 76.9 µM), actives largely listed as activators | actives 4% (n = 2,300) | DiscoveRx D3 beta-arrestin cells, luminescence, 90 min; note: nearly all actives have a fitted effect of over 70% in size
D2 ag-3: counter-screen for D3 agonists: human D2 dopamine receptor agonism. shares compounds with D2 ag-2. DiscoveRx PathHunter D2 beta-arrestin, luminescence, 90 min; response scale: percent relative to full dopamine signal. Potency, µM (series often up to 76.9 µM), usual class: activators. actives 5.9% (n = 2,300); note: nearly all actives have a fitted effect of over 70% in size
Each line names hits and unclear results; the compound was inactive in the other large screens (follow-up assays come after a bar, where shown). Unless noted, calls come from the whole dose curve; as a rule, active = well fitted activation curve with a large enough effect; inconclusive = small, poorly fitted or top-dose-only effect; inactive = flat fitted curve, though single readings scatter.

O=[N+]([O-])c1ccc(CN2CCN(c3ncccn3)CC2)cc1	D2 antag 85, D2 ag-1 49, D2 ag-2 83, D2 PAM-1 inconclusive | D3 arrestin ag inconclusive | D2 ag-3 18µM
CCOc1ccc(NC(=O)c2ccc(F)c(S(=O)(=O)NCc3ccc4c(c3)OCO4)c2)cc1	none (no result: D2 antag, D2 ag-1, D2 PAM-1)
CCCCCCCCC(NC(=O)c1ccc(C#N)cc1)C(=O)NCCC (configuration not stated)	none | D3 arrestin ag inactive | D2 ag-3 inactive
c1ccc(-c2noc(CN3CCN(c4ccccc4)CC3)n2)cc1	none (no result: D2 antag, D2 ag-2, D2 PAM-2)
CCN1CCN(c2ncnc3scc(-c4ccc(C)cc4)c23)CC1	D2 antag 67.6, D2 ag-1 109.8, D2 ag-2 70.1, D2 PAM-1 inconclusive | D3 arrestin ag inactive | D2 ag-3 2.82µM
CCN1CC2=C(OC(N)=C(C#N)C2c2cccs2)/C(=C/c2cccs2)C1 (configuration not stated)	none (no result: D2 antag, D2 ag-2, D2 PAM-2) | D3 arrestin ag inactive | D2 ag-3 inactive
Cc1ccccc1CSc1nnnn1-c1ccc(C(N)=O)cc1	none
CC(=O)N1c2ccc(S(=O)(=O)NCCC(=O)Nc3ccc(F)cc3C)cc2CC1C (configuration not stated)	none (no result: D2 antag, D2 ag-2, D2 PAM-2)
CC(C)N1CCN(Cc2cccc(-c3ccco3)c2)CC1CCO (configuration not stated)	none | D3 arrestin ag inactive | D2 ag-3 inactive
O=C(NC1CCN(C(=O)Nc2cccc(Cl)c2)CC1)C1CCCCC1	none
CCC1(c2ccccc2)NC(=O)N(CC(=O)NNC(=O)CCN2CCN(c3ccccc3)CC2)C1=O (configuration not stated)	D2 antag 89, D2 ag-2 68 | D3 arrestin ag inactive | D2 ag-3 inactive
O=C(C1=C(O)C(=O)N(c2nc3ccc(Cl)cc3s2)C1c1ccco1)c1ccco1 (configuration not stated)	none
CCOC(=O)C1CCN(CC(=O)Nc2c(C(=O)OC)[nH]c3cccc(Cl)c23)CC1	none | D3 arrestin ag inactive | D2 ag-3 inactive
O=S(=O)(Cc1ccccc1)N1CCC(N2CCN(c3ccccc3)CC2)CC1	D2 antag 89, D2 ag-1 inconclusive, D2 ag-2 83 | D3 arrestin ag inconclusive | D2 ag-3 inconclusive
COc1ccc(-c2[nH]ncc2CN2CCN(C(=O)c3cccs3)CC2)c(F)c1	none
CC1(C)CC(=O)c2sc(NC(=O)c3cccs3)nc2C1	D2 ag-2 52 | D3 arrestin ag inconclusive | D2 ag-3 inactive
CCCCOC(=O)/C(=C/C=C/c1ccccc1)NC(=O)c1ccccc1	none (no result: D2 PAM-2)
CN1CCN(Cc2nc(N)nc(Nc3ccc4c(c3)OCCO4)n2)CC1	none
CC(=O)c1cccc(S(=O)(=O)N2CCN(CCOc3ccccc3)CC2)c1	D2 ag-2 49 | D3 arrestin ag inconclusive | D2 ag-3 inactive
COc1ccccc1N1CCN(Cc2cc3c(cc2O)OCO3)CC1	D2 antag 98, D2 ag-2 75 | D3 arrestin ag inactive | D2 ag-3 inactive
COc1ccccc1C(=O)N1CCC(N2CCN(c3ccccc3)CC2)CC1	D2 antag 69, D2 ag-1 inconclusive, D2 ag-2 78 | D3 arrestin ag inconclusive | D2 ag-3 inconclusive
CCOCC(=O)Nc1nc2ccc(OC)cc2s1	none (no result: D2 PAM-2)
Nc1ncnc2c1ncn2C1OC(C(=O)NC2CC2)C(O)C1O (configuration not stated)	none | D3 arrestin ag inactive | D2 ag-3 inactive
Cc1ccc(C(=O)NCC(=O)OCC(=O)N(CC(C)C)c2c(N)n(Cc3ccccc3)c(=O)[nH]c2=O)s1	none (no result: D2 antag, D2 ag-2, D2 PAM-2)
O=S(=O)(NCC(c1cccnc1)N1CCN(Cc2ccccc2)CC1)c1cc(F)ccc1F (configuration not stated)	D2 antag 43.2, D2 ag-2 69.8 | D3 arrestin ag inactive | D2 ag-3 inactive
CC(C)(C)NC(=O)c1cc2c(ccc3ccccc32)oc1=O	none (no result: D2 antag, D2 ag-2, D2 PAM-2) | D3 arrestin ag inconclusive | D2 ag-3 inactive
CC(C)Cc1nnc(NS(=O)(=O)c2ccccc2)s1	none (no result: D2 antag, D2 ag-2, D2 PAM-2)
COc1ccc2oc(=O)c(C(=O)N3c4ccccc4CC3C)cc2c1 (configuration not stated)	none (no result: D2 antag, D2 ag-2, D2 PAM-2) | D3 arrestin ag inactive | D2 ag-3 inactive
COc1ccc(Nc2nc(N)nc(CN3CCN(c4ccc(F)cc4)CC3)n2)cc1	D2 ag-2 43 | D3 arrestin ag inactive | D2 ag-3 inactive
COc1ccc(S(=O)(=O)N(C(=O)c2ccco2)c2cc3sc(=O)oc3c3ccccc23)cc1	D2 ag-1 inconclusive, D2 PAM-1 97
